PubChem BioAssay (NCI)
The panel holds about 83,000 compounds, 20% with a hit somewhere; the sample as a whole holds those more often.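 Single-dose data. Exposure time 48 hours. Values below 10 considered active.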 Unmarked numbers belong to inactive results. Active and inactive are the calls of the source.

How the values were obtained:
Assay in all cases: NCI-60 one-dose screen, 48 h (100 = growth as untreated, 0 = no growth, -100 = all killed)
Settings in all cases: 10 µM unless noted
HCT-15 colon = system: HCT-15 colon
HT29 colon = system: HT29 colon
SNB-75 CNS = system: SNB-75 CNS
SNB-19 CNS = system: SNB-19 CNS
U251 CNS = system: U251 CNS
PC-3 prostate = system: PC-3 prostate
SK-MEL-5 melanoma = system: SK-MEL-5 melanoma
UACC-62 melanoma = system: UACC-62 melanoma
LOX IMVI melanoma = system: LOX IMVI melanoma
SK-MEL-28 melanoma = system: SK-MEL-28 melanoma

Row | SMILES | growth (HCT-15 colon) | growth (HT29 colon) | growth (SNB-75 CNS) | growth (SNB-19 CNS) | growth (U251 CNS) | growth (PC-3 prostate) | growth (SK-MEL-5 melanoma) | growth (UACC-62 melanoma) | growth (LOX IMVI melanoma) | growth (SK-MEL-28 melanoma)
1 | Fc1cc(-c2nnc3sc(-c4ccc(Cl)cc4Cl)nn23)c(Cl)cc1Cl | 90.7% | 72.1% | 49.1% | 79.5% | 75.5% | 94.4% | 67.4% | 92.3% | 96.2% | 69.3%
2 | Cc1cccc2c3c(sc12)C(c1ccc(F)cc1)C(C#N)=C(N)O3 (stereo not given) | 8.13% (active) | 9.55% (active) | 23.4% | 23.8% | 25.5% | 8.46% (active) | -3.29% (active) | 24.9% | 9.86% (active) | 62%
3 | CCOC(=O)c1sc2ncc(-c3ccc(C)cc3)n2c1C | 90.1% | 93.1% | 74.7% | 94.5% | 96.2% | 81% | 95.1% | 72.6% | 85.2% | 102%
4 | COc1cc(CNS(=O)(=O)c2ccc(C)cc2)ccc1OCc1cn(-c2ccccc2)nn1 | 88.2% | 103% | 91.9% | 92.3% | 89.1% | 86.7% | 80.1% | 75.2% | 94.1% | 101%
5 | COc1ccc(C2C(C#N)=C(N)Oc3c2sc2c(C)cccc32)cc1 (stereo not given) | 9.6% (active) | 6.72% (active) | -4.52% (active) | 26.3% | 25.4% | 11.3% | 29% | 19.3% | 17.2% | 57.1%
6 | Cc1ccc(-c2nc(N3CCN(CC(=O)Nc4ccc(Cl)cc4)CC3)c3ccccc3n2)cc1 | 79.9% | 80.8% | 77.7% | 93.1% | 92.5% | 80.6% | 89% | 75.9% | 97.4% | 99.8%
7 | O=C1CCC/C=C\C[C@H]2C=CC(=O)/C2=C/C[C@H](CCc2cccc(C(F)(F)F)c2)O1 | -10.8% (active) | -31.9% (active) | 15.2% | -17.1% (active) | -93% (active) | -20.7% (active) | -82.8% (active) | -45.9% (active) | -72.6% (active) | -39.5% (active)
8 | COc1ccc(C(=O)N=Nc2c(O)n(C)c3ccccc23)cc1 | 91.6% | 103% | 91.6% | 87.3% | 98.5% | 90.9% | 89.1% | 90.6% | 81.8% | 107%
9 | Oc1ccc(Cl)cc1Cc1cc(Cl)cc(Cl)c1O | 41.2% | 107% | 60.5% | 34.8% | 13% | -0.0941% (active) | 5.53% (active) | -9.82% (active) | 20.2% | 31.2%
10 | CN1CCN(c2ccc(-c3cnc4c(-c5csc6ccccc56)cnn4c3)cc2)CC1 | -4.7% (active) | -40.4% (active) | -54.4% (active) | 13.3% | -87.3% (active) | -12.4% (active) | -100% (active) | -2.26% (active) | -91.2% (active) | -7.59% (active)
